A selection: hits, their analogues and other compounds. The true share with any hit is near 2.9%.
D3 ag: activates the human D3 dopamine receptor; P35462; AID 652048; max activation, %; 410,000 tested, 0.58% active; D3R DiscoveRx beta-arrestin cells, luminescence, 90 min; in the data active means max activation above about 30%; further: 0% is about no effect
Target sequence (P35462 whole entry, looked up): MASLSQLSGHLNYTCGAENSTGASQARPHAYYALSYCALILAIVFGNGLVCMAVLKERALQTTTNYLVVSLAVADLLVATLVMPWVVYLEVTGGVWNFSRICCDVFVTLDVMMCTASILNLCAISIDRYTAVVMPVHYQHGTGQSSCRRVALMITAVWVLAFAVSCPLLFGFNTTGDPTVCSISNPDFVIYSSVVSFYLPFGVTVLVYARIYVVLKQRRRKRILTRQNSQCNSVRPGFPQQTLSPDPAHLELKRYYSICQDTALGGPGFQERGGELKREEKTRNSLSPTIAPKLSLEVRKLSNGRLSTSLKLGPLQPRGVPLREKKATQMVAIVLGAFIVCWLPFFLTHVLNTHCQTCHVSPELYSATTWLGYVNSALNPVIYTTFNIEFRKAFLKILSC
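Agonist-mode cell screen: cells plated at 1500/well and incubated overnight at 37 °C, then exposed to library compounds for 90 min at 37 °C. Detection reagent was added for 30–60 min at room temperature, and luminescence was read.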
D3 antag: blocks the human D3 dopamine receptor; AID 652054; 360,000 tested, 2.5% active; max response, negative = inhibition, %; D3R cells, DiscoveRx beta-arrestin luminescence, antagonist mode; active compounds read low; P35462; in the data active means max response below about -50%; inconclusive means no clear call, values can overlap the other calls; further: on the % scale 0 is the no-effect control and ±100 the full control effect
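Cells expressing the human receptor were seeded at 1500 cells/well, incubated overnight at 37 degrees C in 5% CO2, then exposed to library compounds with dopamine controls for 90 minutes at 37 degrees C before luminescent detection.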
Integrin act MD: integrin-mediated muscular dystrophy alleviation activation; alpha7betagal myoblasts, beta-gal FDG fluorescence, 48 h; Potency, µM (top dose mostly 38.3 µM), without a hit: at the highest dose activation, actives largely listed as activators; AID 624291; 350,000 tested, 0.064% active; active means well fitted activation curve with a large enough effect; inconclusive means small, poorly fitted or top-dose-only effect; inactive means no such curve, though single readings can be large or run the other way;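 further: potency means the concentration at half of the fitted maximal effect; 100% = response of the positive control SU9516; nearly all actives have a fitted effect of over 60% in size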
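Alpha7betagal+/- myoblasts (passage 13) were plated 16-24 hr, then exposed to compounds (1:260 dilution of DMSO stock) for 48 hours at 37C. After MPER lysis, β-galactosidase reporter activity was read as FDG fluorescence (ex 480/em 540) after 30 minutes.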
* hit, by the source's call; ? = inconclusive; . = no result shown; [ ] = dose if it differs, or a comment.

SMILES	D3 ag	D3 antag	Integrin act MD
O=C(c1ccc2ccccc2c1)N1CCCC1	6.0	-8.9	3.3%
CCN(C(=O)CSc1nnc2ccccn12)c1c(N)n(Cc2ccccc2)c(=O)[nH]c1=O	30.5*	9.8	13.2%
CCOC(=O)C1CCN(C/C=C/c2ccccc2[N+](=O)[O-])CC1	-12.5	-56.0*	-15.9%
CCOC(=O)c1cc(NC(=O)c2ccc(C)cc2)c(=O)oc1-c1ccccc1	3.6	-7.7	-14.8%
CCOc1cc(C(=O)Nc2cccc3ncccc23)cc(OCC)c1OCC	35.4*	-16.8	-7.7%
CC(C)CN(c1ccccc1)S(=O)(=O)c1nnc(NC(=O)c2ccco2)s1	-20.5	-86.4*	6.9%
O=C(Nc1ccccc1C(=O)NCCN1CCOCC1)c1ccc(Cl)cc1Cl	-1.7	5.7	-6.4%
CNc1nc(N)c([N+](=O)[O-])c(Nc2cccc(Cl)c2)n1	1.9	-1.7	41.1%
CCN1CCc2nc(NC(=O)c3ccccc3)sc2C1	2.4	6.4	0.9%
CCCCNC(=O)c1ccc(Cn2c(=S)[nH]c3c([nH]c4ccc(OC)cc43)c2=O)cc1	-1.1	-64.7*	-52.5%
COc1ncccc1-c1cc2nc(NCCCN(C)C)n(C)c(=O)c2s1	-7.7	?	.
C(=C\c1ccccc1)/CN1CCN(C(c2ccccc2)c2nnnn2C2CCCCC2)CC1 (stereo unspecified)	-13.9	-90.9*	.
O=C(Nc1cccc(NC(=O)c2ccco2)c1)c1cccc(Br)c1	-6.5	-2.8	?
O=C(NCc1ccccc1)C1=C[C@H](c2csc3ccccc23)C[C@H](OCc2ccc(CO)cc2)O1	-10.9	0.0	-30.7%
COc1cccc(CN(C)C(c2ccccc2)c2ccccc2)c1OC	-17.6	-50.5*	-4.8%
CCC1CCCCN1Cc1nc2c(c(=O)n(C)c(=O)n2C)n1Cc1ccccc1 (stereo unspecified)	2.5	13.0	-24.0%
O=C(COC(=O)c1ccccc1O)NNC(=O)c1ccc(Br)cc1	-10.7	-58.4*	2.1%
Cc1ccc(-n2c(C3CC3c3ccc(Cl)cc3)n[nH]c2=S)cc1 (stereo unspecified)	1.7	-61.2*	13.6%[7.66 µM]
CCC(C)(C)C1CCc2[nH]nc(C(=O)NCc3ccc(Cl)cc3)c2C1 (stereo unspecified)	0.5	-75.0*	-36.0%
Cc1ccc(NC(=O)c2cc(-c3cc(C)c(C)cc3O)n[nH]2)cc1C	2.8	-1.1	?
CN(CCCNC(=O)CCCOc1cc(=O)n(C)c2ccccc12)Cc1ccccc1	-0.4	-9.6	?
O=C(Nc1cccc2ccccc12)c1ccc([N+](=O)[O-])o1	1.1	-16.2	-79.7%
COc1ccc(N=Cc2nc(-c3ccco3)oc2O)cc1	-20.8	-51.7*	-15.5%
O=C(C1CCN(S(=O)(=O)Cc2ccccc2)CC1)N1CCN(c2ccccc2F)CC1	4.6	.	.
CCOC(=O)C(=CNc1cccc(C)c1C)C(=O)OCC	39.3*	39.7	-50.0%
SMILES	D3 ag	D3 antag	Integrin act MD
O=C(CCCN1C(=O)c2cccc3cccc(c23)C1=O)NCCN1CCOCC1	-13.0	-15.0	-6.6%
COc1ccccc1NC(=O)c1ccc(NC(=O)CSc2ncccn2)cc1	-3.0	-5.5	-22.2%
Cc1ccc(NCCCn2cnc3c(OCc4ccccc4)ncnc32)cc1C	5.9	-1.6	-23.9%
Cc1[nH]c2ccc(C(=O)NCCCN3CCCCC3)cc2c1C	0.4	?	4.3%
CC(C)Nc1nc(NC(N)=S)nc(NC(C)(C)C)n1	2.6	-1.8	12.4%
C=CCN1CCN(C(=O)c2oc3ccccc3c2C)CC1	-10.7	-61.4*	-4.1%
Cn1nc(C(F)(F)F)cc1C(=O)NC1CCCCCC1	40.4*	32.1	0.2%
CCCC(C)NC(=S)Nc1cc(C)cc(C)c1 (stereo unspecified)	-10.9	4.2	23.2%
COc1ccc(CCn2c(N)cc(=O)[nH]c2=S)cc1OC	-2.3	-1.6	3.1%
CN(Cc1cnn(-c2ccc(F)cc2)c1)C(=O)[C@H]1O[C@@H](n2ccc(N)nc2=O)[C@H](O)[C@@H]1O	0.4	-13.2	.
Cc1nn2c(=O)cc(COc3ccc(/C=C(\C#N)C(=O)Nc4ccc(F)cc4)cc3)nc2s1	78.5*	.	.
COc1ccc2c(c1)c(C(=O)CN1CCN(C(=O)c3ccco3)CC1)c(C)n2C	5.1	14.5	18.4%
CCn1cc(CCC(=O)NC(C)c2ccccc2)c2ccccc21 (stereo unspecified)	-0.3	-54.6*	?
CC(=O)Oc1ccc(C(=O)[C@H]2[C@H]3C(=O)N(c4ccccc4)C(=O)[C@H]3[C@@H]3C=CC=NN32)cc1	-6.7	-25.3	15.6%
COc1ccc(-c2cn3nc(N4CCC(C(=O)Nc5ccc(Cl)cc5C)CC4)sc3n2)cc1	7.1	.	.
Cc1ccc(-c2csc(NCCn3c(-c4ccncc4)nc4cc(C(F)(F)F)ccc43)n2)cc1	13.2	1.6	-16.7%
CCOC(=O)N1C(=O)[C@](c2ccc(Cl)cc2)(C(C)C)N1C(=O)OCC	-40.0	-11.5	-16.8%
COC(=O)Cc1c(O)ccn(Cc2ccc3c(c2)OCO3)c1=O	10.6	7.3	10µM*
